CHT allo act: allosteric activators of human choline transporter CHT | CHT-expressing cells, membrane potential dye, choline EC20; stronger effect = higher value; LV-AA mutant CHT in HEK293 cells | B-score at 10 µM | 310,000 compounds, 0.49% hits;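 active means initial fluorescence not abnormally high and integrated response B-score, plate-corrected, over 3 SD above library mean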
TMEM16A act: activators or potentiators of mouse TMEM16A chloride channel; Q8BHY3; HEK293 TMEM16A/YFP-H148Q/I152L, iodide quench fluorescence; stronger effect = lower value; B-score at 10 µM; 340,000 compounds, 0.3% hits; AID 623877;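 active means fluorescence-ratio B-score plate-corrected deviation score at least 3 library SD below zero, with starting fluorescence score within 5 deviations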;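 further: channel opened by trigger with iodide after compound preincubation; score built on the fluorescence ratio of max minus min over baseline; more negative score means more quench and so TMEM16A activation or potentiation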
PKA-R2B act: PKA-R2B complex activation; 340,000 compounds, 0.079% hits; P22694+P31323; PKA-R2B holoenzyme dissociation, Cy5-IP20 fluorescence polarization; R2B truncated from residue 108, S112A mutant; 0% DMSO only, 100% 113 µM cGMP; AID 504700; activation, % at 11.4 µM;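 active means activation above a cutoff set at the mean over all compounds plus 3 SD, cut at about 18% in these data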;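 further: higher means more holoenzyme dissociation and a rise in polarization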
Target sequence (P31323 whole entry, looked up, other chains not shown, the tested form may be a part): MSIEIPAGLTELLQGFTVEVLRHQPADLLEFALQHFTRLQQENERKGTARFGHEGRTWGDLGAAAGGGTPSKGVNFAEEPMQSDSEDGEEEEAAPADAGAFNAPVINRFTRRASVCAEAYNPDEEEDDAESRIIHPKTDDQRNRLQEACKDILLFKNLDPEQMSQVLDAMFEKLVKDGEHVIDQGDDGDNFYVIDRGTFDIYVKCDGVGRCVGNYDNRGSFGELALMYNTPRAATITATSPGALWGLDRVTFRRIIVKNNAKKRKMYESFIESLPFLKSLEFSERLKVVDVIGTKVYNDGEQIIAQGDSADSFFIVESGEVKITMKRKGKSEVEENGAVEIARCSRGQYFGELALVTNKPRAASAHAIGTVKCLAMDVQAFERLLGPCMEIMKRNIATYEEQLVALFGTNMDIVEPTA
CHT inh: inhibitors of human choline transporter CHT; Q9GZV3; CHT-expressing cells, membrane potential dye, choline response; stronger effect = lower value; B-score at 10 µM; 310,000 compounds, 0.86% hits;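 active means B-score over 3 SD under the library average, and starting fluorescence ratio not unusually high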;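 further: choline stimulus applied at its EC90 after an EC20 pre-addition; B-score computed on integrated fluorescence ratio after choline addition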
PKA-R1A activ: activators of PKA-R1A complex; P00514+P68181; PKA-R1A dissociation, Cy5-IP20 fluorescence polarization; scaled: DMSO 0%, 113 µM cGMP 100%; activation, % at 11.4 µM; 340,000 compounds, 0.083% hits; AID 504707;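 active means percent activation above the mean of all tested compounds plus 3 SD, cut at about 19% in these data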;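 further: higher means more PKAc released from R1A so a rise in polarization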
TMEM16A inh: mouse TMEM16A channel inhibition, primary screen; normalized B-score (activity score, 25-100; higher = stronger inhibition) at 10 µM; 310,000 compounds, 1.2% hits; Q8BHY3; HEK293 TMEM16A/YFP iodide influx fluorescence, ionomycin;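 active means ratio plate-corrected score three or more library SD toward inhibition, starting fluorescence score within five deviations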;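 further: score derived from kinetic fluorescence span divided by baseline fluorescence per well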
Of the large screens only hits and unclear results are named; the others gave an inactive call. Rows were chosen to be rich in hits. Some 2.5% of all compounds tested hit in one or more screens of this group.

CCCc1nnc2n1N=C(c1ccc(C)cc1)CS2	none
CC(=O)N1c2c(cc(Br)cc2S(=O)(=O)N2CCN(c3ccccc3F)CC2)CC1C (centres undefined)	TMEM16A inh 25
CC(C)OCCCn1c(=N)c(C(N)=S)cc2c(=O)n3ccccc3nc21	CHT allo act 6.62
CCOc1ccc(C2CC(=O)NC2=O)cc1 (centres undefined)	none
CCOc1ccc(OCCC(=O)OCC(=O)Nc2ccc(C)c(S(=O)(=O)N3CCCCC3)c2)cc1	TMEM16A inh 100
CCC1(CC)Cc2ccccc2C(N)=C1C#N	TMEM16A act -53.1
CCC1(CC)Cc2ccccc2C(=O)N1	none
O=C1C2C3C=CC(CC3)C2C(=O)N1c1ccccc1F (centres undefined)	none (no result: TMEM16A act)
Cc1ccc(SC/C(O)=C(\C#N)c2nc3ccccc3s2)cc1	TMEM16A inh 25
O=C(NNc1nc(-c2ccc(F)cc2)cs1)c1ccccc1	none
CCNS(=O)(=O)c1ccc(CCC(=O)NCCc2ccc(OC)cc2)cc1	none
CS(=O)(=O)Nc1ccc(C(=O)Nc2ccc3c(c2)OCO3)cc1	TMEM16A act -10
COc1ccc2c(c1)cc1n2CCN2CCCN=C12	CHT inh -6.23
COc1ccc(C(=O)Cn2nnc(-c3ccccc3NC(=O)c3ccco3)n2)cc1	TMEM16A act -11
CCCn1c(=O)c2[nH]c(-c3ccc(S(=O)(=O)O)cc3)nc2n(CCC)c1=O	none
O=C(Nc1ccc(F)cc1)C1CCN(C(=O)c2ccc(F)cc2)CC1	none (no result: CHT allo act, CHT inh, TMEM16A inh)
Clc1ccc(CONc2ncnc3nonc23)c(Cl)c1	TMEM16A inh 100
Cc1ccc(S(=O)(=O)N(C)C)cc1NC(=O)C1CCCN(C(=O)c2ccc(Cl)cc2)C1 (centres undefined)	none
O=C(NCc1ccc2c(c1)OCO2)C1CCN(S(=O)(=O)c2ccc(Br)s2)CC1	TMEM16A act -6.9
O=C(NNC(=O)c1ccccc1O)c1ccc(Cl)c(S(=O)(=O)N2CCCCC2)c1	none
COc1cccc(OC)c1OCCCOc1ccc([N+](=O)[O-])cc1Cl	TMEM16A inh 100
Cc1nn(-c2ccccc2)c2c1C(c1ccncc1)C(C#N)=C(N)O2 (centres undefined)	none
CCOc1cc(/C=N/N=C(N)N)ccc1OCc1ccc(Cl)cc1	none
COc1ccccc1C(CC(N)=O)c1ccco1 (centres undefined)	none
O=C1/C(=C/c2ccc(Br)cc2)Oc2cc(O)ccc21	TMEM16A inh 100
CCOC(=O)c1cnn(-c2ccc(NS(=O)(=O)c3ccc(Cl)cc3)cc2)c1C(F)(F)F	TMEM16A inh 100
Cc1ccc(OCCN2CCN(C)CC2)c([N+](=O)[O-])c1	none
N#CC(C(=O)C12CC3CC(CC(C3)C1)C2)c1nc2ccccc2[nH]1 (centres undefined)	TMEM16A act -9.49
CN(CC(=O)Nc1ccc(Cl)cc1)C(=O)Cn1[nH]c(=O)c2ccccc2c1=O	none
CC1CCC2(CC1)NC(=O)N(CC(=O)NC(=O)Nc1ccc3c(c1)OCCO3)C2=O (centres undefined)	none
Cc1ccc(S(=O)(=O)Oc2ccccc2-c2ccccc2)cc1	TMEM16A act -5.36 (no result: CHT allo act, CHT inh, TMEM16A inh)
CC(C)(C)C1CCC2(CC1)C(C#N)=C(SCC(=O)NC1CCCCC1)NC(=O)C2C#N (centres undefined)	TMEM16A inh 100
Cc1nnc(Cc2ccco2)c2n[nH]c(C)c12	none (no result: CHT allo act, TMEM16A act, CHT inh, TMEM16A inh)
CC(=O)n1cc(/C=N/NC(=O)c2ccc([N+](=O)[O-])cc2)c2ccccc21	none
O=C(NCc1ccco1)C1CCCN1C(=O)Nc1ccc(Cl)cc1 (centres undefined)	none
O=C(Nc1ccn(Cc2ccccc2)n1)c1ccc2c(c1)OCO2	none
COCCNC(=O)Cn1ncc2ccsc2c1=O	TMEM16A act -11
Cc1cc(C)cc(NC(=O)CSCc2nc3c(nnn3Cc3ccc(F)cc3)c(=O)[nH]2)c1	TMEM16A inh 25
COc1ccccc1NC(=O)CSc1nnnn1-c1ccccc1OC	none
Clc1ccc(Br)c(-c2nc3ccccc3[nH]2)c1	none (no result: CHT allo act, TMEM16A act, CHT inh, TMEM16A inh)
N#Cc1c(Cl)nsc1NC(=O)c1ccccc1	TMEM16A inh 100
CC[n+]1c(/C=C/Nc2ccccc2)oc2ccc(OC)cc21	none
O=C(Nc1ccc([N+](=O)[O-])cc1)Nc1ccc(N2CCOCC2)c2nonc12	TMEM16A inh 100
CCOC(=O)c1cnn(-c2ccccc2)c1NC(=O)c1ccccc1	none
CCCc1cc(=O)oc2c3c(cc(OCC(=O)NCCCn4ccnc4)c12)OC(C)(C)CC3	none
COc1ccc(-c2sc(Nc3ccccc3)n[n+]2-c2ccc(F)cc2)c(C)c1C	TMEM16A act -5.01, CHT inh -5.43
Cc1cc(C2=NNC(=NC3CC3)SC2)c(C)n1-c1c(C)n(C)n(-c2ccccc2)c1=O	none
Cc1ccc(S(=O)(=O)C2(C(=O)N3CCCC(C)C3)CC2)cc1 (centres undefined)	TMEM16A inh 25
CC(=O)N(C)c1ccc(OCC(O)COc2ccc(N(C)C(C)=O)cc2)cc1	none
Cc1nn(-c2ccccc2)c(Cl)c1/C=N/Nc1nc2ccccc2[nH]1	TMEM16A act -7.3
CCC(=O)c1ccc(OCC(=O)OCC(=O)Nc2ccc(C)c(S(=O)(=O)N3CCCCC3)c2)cc1	none (no result: CHT allo act, CHT inh, TMEM16A inh)
COc1cc(OC)c(NS(=O)(=O)c2cccc(C(=O)OCC(=O)NCC3CCCO3)c2)cc1Cl (centres undefined)	TMEM16A act -7.83
Clc1ccc(CN2C3=NCCCN3c3ccccc32)cc1Cl	none
NC(=O)CSc1ccc(S(=O)(=O)N2CCCCC2)cn1	none (no result: CHT allo act, CHT inh, TMEM16A inh)
CC1CCC2(CC1)NC(=O)N(Cc1cc(=O)n3ccsc3n1)C2=O (centres undefined)	none (no result: TMEM16A act, PKA-R2B act, PKA-R1A activ)
O=C(NCc1cccc(Cl)c1)c1cc(COc2ccc3ncccc3c2)on1	TMEM16A inh 100
Cc1noc(C)c1NC(=O)N(C)C[C@@H]1OCc2cnnn2CCCC(=O)N([C@H](C)CO)C[C@@H]1C	none (no result: CHT allo act, TMEM16A act, CHT inh, TMEM16A inh)
Cc1ccc(-n2c(-c3ccc(Br)cc3)c[n+]3c2CCc2ccc4cccnc4c2-3)cc1	TMEM16A inh 100
O=C(NC1CC1)C1CCN(C2CCN(C(=O)Cc3ccc4c(c3)OCO4)CC2)CC1	CHT inh -10.3
CCCC1CC(C)(/C(C)=N\NC(N)=S)OC1=O (centres undefined)	CHT inh -9.26
C=CCc1c(C)nc(C)nc1N/N=C/c1ccc([N+](=O)[O-])cc1	none
Cc1[nH]c2ccccc2c1C(=O)C(=O)N1CCN(c2cccc(Cl)c2)CC1	TMEM16A act -53
Cc1ccnc(NC(=O)c2ccc(COc3ccc(Cl)cc3)o2)c1	TMEM16A act -10

Screens (PubChem)
